Measurements from PubChem BioAssay (NCATS).
Inconclusive results are not listed. Active and inactive are the calls of the source. Unless noted, calls come from the whole dose curve; as a rule, active = well fitted curve in the direction sought with a large enough effect; inconclusive = small, poorly fitted or top-dose-only effect, or another doubt; inactive = no such curve, though single readings can be large; an effect the other way counts as inactive or inconclusive.

Key:
[1] = qHTS profiling of the MIPE4 collection as inhibitors of Plasmodium falciparum (3D7) proliferation (AID 743344; call rule not given here;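 note: scaled between DMSO vehicle wells and 0.29 µM artemisinin as full inhibition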); details: P. falciparum 3D7 in erythrocytes, SYBR Green DNA fluorescence, 72 h; at 28.5 µM unless noted
How it was run: (§1)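 Parasite DNA was quantified by SYBR Green I fluorescence (ex 485, em 535 nm) after overnight lysis in saponin/Triton buffer at room temperature. Cultures at 0.3% parasitemia and 2.5% hematocrit were first exposed to compound for 72 h at 37 C; signals were normalised to artemisinin (0.29 uM) and vehicle wells.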

[2] = qHTS profiling of the MIPE4 collection as inhibitors of Plasmodium falciparum (DD2) proliferation (AID 743345; call rule not given here); details: P. falciparum Dd2 in erythrocytes, SYBR Green DNA, 72 h; at 28.5 µM unless noted
How it was run: as §1

[3] = qHTS profiling of the MIPE4 collection as inhibitors of Plasmodium falciparum (DD2) proliferation (Rep 2) (AID 743346; call rule not given here); details: P. falciparum Dd2 in erythrocytes, SYBR Green DNA, 72 h; at 28.5 µM unless noted
How it was run: as §1

[4] = qHTS profiling of the MIPE4 collection as inhibitors of Plasmodium falciparum (HB3) proliferation (AID 743347; call rule not given here;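 note: plate controls were DMSO vehicle wells for no effect and artemisinin wells for full effect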); details: P. falciparum HB3 in erythrocytes, SYBR Green DNA, 72 h; at 28.5 µM unless noted
How it was run: as §1

[5] = High-throughput drug toxicity screening in the BPDCN cell line Gen2.2 (AID 1224824; call rule not given here;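 note: cells exposed to compounds for 48 h before reading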); details: Gen2.2 BPDCN cells; at 45.8 µM (top of the series) unless noted
How it was run: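 Readout is ATP luminescence from Gen2.2 cells after two days of drug exposure in serum-containing medium at 37 °C. Values express percent activity, with vehicle defining full signal and 9.2 uM bortezomib defining zero.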

[6] = High-throughput drug toxicity screening in the BPDCN cell line Cal-1 (AID 1224825; call rule not given here); details: Cal-1 BPDCN cell viability, qHTS; at 45.8 µM (top of the series) unless noted
How it was run: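 CellTiter-Glo luminescence after 48 h compound exposure; percent activity scaled with DMSO as 100% and bortezomib (9.2 uM final) as 0%. Cal-1 cells seeded at 500/well in RPMI, 10% FBS, no phenol red.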

[7] = qHTS assay for measurement of the activity of small molecule inhibitors on Zika virus induced Caspase-3 activity in human iPSC derived neural progenitor cells (hNPCs) (AID 1224857); note: % of control where 0% means no effect; nearly all actives have a fitted effect of over 65% in size
How it was run: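 Human iPSC-derived neural progenitor cells pretreated 1 hr with compounds, then infected with Zika virus (2 FFU/cell) for 6 hours at 37 C. Caspase-3/7 measured by Caspase-Glo luminescence; % inhibition calculated from induction scaled to uninfected (0%) and infected (100%) wells.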

[8] = qHTS assay for measurement of the activity of small molecule inhibitors on Zika virus induced Caspase-3 activity in human astrocytoma cells (AID 1224859);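 note: plate controls were ZIKV-infected untreated cells for no effect and uninfected cells for full effect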
How it was run: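 SNB-19 astrocytoma cells, 250/well, pretreated 1 h with compounds, then Zika virus at 2 FFU/cell for 6 h at 37 C; Caspase-Glo 3/7 luminescence after 30 min; percent inhibition normalised to uninfected and infected controls.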

[9] = qHTS Screen of the MIPE 4.0 Collection Against Ewings Sarcoma (RDES) (AID 1259252); note: nearly all actives have a fitted effect of over 35% in size; note: potency is the fitted concentration of half-maximal effect
How it was run: (§2)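 Dose series incubated 48 h with cells in RPMI plus 5% FBS, glutamine and penicillin/streptomycin; cell viability then quantified via CellTiter-Glo.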

[10] = qHTS Screen of the MIPE 4.0 Collection Against Ewings Sarcoma (TC71) (AID 1259253); note: nearly all actives have a fitted effect of over 40% in size; note: potency is the fitted concentration of half-maximal effect
How it was run: as §2

[11] = qHTS Screen of the MIPE 4.0 Collection Against Ewings Sarcoma (EW8) (AID 1259255); note: nearly all actives have a fitted effect of over 35% in size; note: potency is the fitted concentration of half-maximal effect;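 for viability: 100% = DMSO-treated cells and 0% = medium-only wells without cells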
How it was run: as §2

[12] = qHTS Screen of the MIPE 4.0 Collection Against Ewings Sarcoma (TC32) (AID 1259256); note: nearly all actives have a fitted effect of over 45% in size; note: potency is the fitted concentration of half-maximal effect
How it was run: as §2

[13] = P-glycoprotein substrates identified in KB-8-5-11 adenocarcinoma cell line, qHTS therapeutic library screen (AID 1346987); note: nearly all actives have a fitted effect of over 65% in size; note: potency is the fitted concentration of half-maximal effect
How it was run: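 In this qHTS, P-gp-rich KB-8-5-11 cells received library compounds across a concentration range. Viability was quantified by luminescence after 72 h at 37 degree C.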

Compound | parasite growth, % of DMSO control [1] | parasite growth remaining, % of DMSO control (lower = more inhibition) [2] | parasite growth, % of control (lower = inhibition) [3] | growth, % of control [4] | cell viability, % of control (lower = more cytotoxic) [5] | viability (% of control) [6] | Potency [7] | Potency [8] | Potency [9] | Potency [10] | Potency [11] | Potency [12] | Potency [13]
O=C1NC(=O)[C@@H](c2cn3c4c(cccc24)CCC3)[C@H]1c1c[nH]c2ccccc12 | 54.8% | 94.8% | 86.1% | 60.4% | 4.68% | 14.9% | inactive | inactive | 296 nM (active) | 526 nM (active) | 235 nM (active) | 166 nM (active) | 469 nM (active)
CS[C@H]1SC[C@@H]2C(=O)N(C)[C@H](C(C)C)C(=O)OC[C@H](NC(=O)c3cnc4ccccc4n3)C(=O)N[C@H](C)C(=O)N(C)[C@@H]1C(=O)N(C)[C@H](C(C)C)C(=O)OC[C@H](NC(=O)c1cnc3ccccc3n1)C(=O)N[C@H](C)C(=O)N2C | 7.68% | 5.94% | 7.64% | 10.7% | 3.67% | 5.19% | inactive | inactive | 1.9 nM (active) | 2.6 nM (active) | 1.9 nM (active) | 1.9 nM (active) | 590 nM (active)
C=C[C@@H]1CN2CCC1C[C@H]2[C@H](O)c1ccnc2ccc(OC)cc12 (stereo partly specified) | 10.4% | 9.84% | 15.1% | 12.1% | 111% | 70% | inactive | inactive | inactive | inactive | inactive | inactive | inactive
c1cc(CN2CCCNCCNCCCNCC2)ccc1CN1CCCNCCNCCCNCC1 | 91.4% | 96.2% | – | 88.5% | 133% | 120% | inactive | inactive | inactive | inactive | inactive | inactive | inactive
